PLK1 PBD inh – inhibitors of human PLK1 polo-box domain binding. Plk1 PBD binding of FITC phosphopeptide, fluorescence polarization. Potency, µM, for inactives: max response, negative = inhibition, hits mostly inhibitors. actives 2.8% (n = 360,000). AID 720504; note: potency is the fitted concentration of half-maximal effect; series mostly up to about 57 µM; % is set by controls: 0 for no effect and ±100 for the full control effect; nearly all actives have a fitted effect of over 65% in size
JMJD2A Tudor inh – JMJD2A Tudor domain (human) inhibition; O75164; Potency, µM (titrated, usually from 114 µM), for inactives: top-dose activity change, negative = inhibition, hits mostly inhibitors; actives 4.4% (n = 390,000); AlphaScreen JMJD2A-Tudor / H3K4me3 peptide binding; note: potency is the fitted concentration of half-maximal effect; % is set by controls: 0 for no effect and ±100 for the full control effect; nearly all actives have a fitted effect of over 50% in size
PI5P4Ka inh – blocks human PI5P4K alpha kinase activity; actives 1.2% (n = 330,000); P48426; max response, %; PI5P4Kalpha enzyme, ADP-Glo luminescence, 60 min; stronger effect = lower value; AID 652105; active = max response of -50% or lower; inconclusive = between -30% and -50%; inactive = -30% or higher; note: value at the top dose of about 77 µM; % is set by controls: 0 for no effect and ±100 for the full control effect
Target sequence (P48426 whole entry, looked up): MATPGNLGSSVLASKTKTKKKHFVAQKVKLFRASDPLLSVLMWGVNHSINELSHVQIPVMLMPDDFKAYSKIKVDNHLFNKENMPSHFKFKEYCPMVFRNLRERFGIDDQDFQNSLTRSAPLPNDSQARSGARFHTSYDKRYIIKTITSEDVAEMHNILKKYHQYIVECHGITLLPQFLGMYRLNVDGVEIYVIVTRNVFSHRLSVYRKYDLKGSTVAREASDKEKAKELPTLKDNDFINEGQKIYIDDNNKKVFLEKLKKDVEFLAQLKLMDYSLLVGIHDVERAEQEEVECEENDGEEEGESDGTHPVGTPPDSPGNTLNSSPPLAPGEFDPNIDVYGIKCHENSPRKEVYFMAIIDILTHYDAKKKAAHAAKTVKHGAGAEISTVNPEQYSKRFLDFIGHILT
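Single end-point luminescence (ADP-Glo) quantified ADP from PI5P4Kalpha turnover; ATP 5 microM final, 1 h at RT, 0.1% CHAPS and 0.28 mM EGTA in HEPES pH 7.4.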
HP1b binding inh – HP1-beta chromodomain-methylated histone interaction inhibition | P83916 | AlphaScreen HP1-beta / biotin-H3K9me3 peptide binding | Potency, µM (titrated, usually from 114 µM), inactives show at the highest dose activity change, negative = inhibition, usual class: inhibitors | actives 0.56% (n = 390,000) | AID 540317; note: potency is the fitted concentration of half-maximal effect; nearly all actives have a fitted effect of over 70% in size
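AlphaScreen: HP1-beta (50 nM) preformed 30 min with biotin-H3(1-18)K9me3 peptide (50 nM) in PBS pH 7.4, 0.01% Tween-20. Compound added for 30 min at RT, then streptavidin donor/nickel chelate acceptor beads (10 ug/mL) for 30 min.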
BAZ2B inh – BAZ2B (human) inhibition; Q9UIF8; AlphaScreen BAZ2B-H3K14Ac peptide displacement; Potency, µM (titrated, usually from 114 µM), for inactives: at the top dose activity change, negative = inhibition, most hits filed as inhibitors; actives 4.4% (n = 360,000); note: potency is the fitted concentration of half-maximal effect; % is set by controls: 0 for no effect and ±100 for the full control effect; nearly all actives have a fitted effect of over 60% in size
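AlphaScreen luminescence quantifies BAZ2B engagement of H3K14Ac peptide; the protein and biotinylated peptide are both at 50 nM final, buffer PBS pH 7.4 with 0.01% Tween-20, all steps at room temperature.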
G9a block – blocks human histone lysine methyltransferase G9a; Q96KQ7; G9a H3K9 monomethylation, AlphaScreen, 2 h; Potency, µM (series often up to 102 µM), for inactives: at the top dose activity, negative = inhibition, actives largely listed as inhibitors; actives 8.8% (n = 350,000); AID 504332; note: potency is the fitted concentration of half-maximal effect; % is set by controls: 0 for no effect and ±100 for the full control effect; nearly all actives have a fitted effect of over 75% in size
Target sequence (Q96KQ7 913-1193 limits assumed): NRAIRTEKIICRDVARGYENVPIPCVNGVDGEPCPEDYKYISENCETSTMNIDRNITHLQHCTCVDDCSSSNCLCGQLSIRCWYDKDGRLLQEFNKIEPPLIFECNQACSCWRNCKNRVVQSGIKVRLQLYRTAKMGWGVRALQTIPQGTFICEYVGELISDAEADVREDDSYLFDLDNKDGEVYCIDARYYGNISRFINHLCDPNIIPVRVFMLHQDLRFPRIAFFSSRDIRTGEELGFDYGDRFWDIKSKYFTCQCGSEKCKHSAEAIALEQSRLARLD
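G9a (20 nM) preincubated 15 min RT with compounds, then 500 nM biotinylated H3K9 peptide and 20 uM SAM added; 2 h RT reaction. Monomethyl-H3K9 product detected by AlphaScreen with anti-H3K9me1 antibody, streptavidin donor and anti-rabbit IgG acceptor beads.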
Active calls of the source: *; [ ] = remark or other dose. Hits are enriched below; roughly 12% of the tested compounds scored in any of these assays. Unless noted, calls come from the whole dose curve; as a rule, active = well fitted curve in the direction sought with a large enough effect; inconclusive = small, poorly fitted or top-dose-only effect, or another doubt; inactive = no such curve, though single readings can be large; an effect the other way counts as inactive or inconclusive.

What do the screens show for `CN(Cc1ccc(N(C)C)cc1)C(=O)c1cc2ccccc2o1`?
PLK1 PBD inh: -8.5%; JMJD2A Tudor inh: 50.1µM*; PI5P4Ka inh: -6.7; HP1b binding inh: inconclusive; BAZ2B inh: 31.6µM*; G9a block: 39.8µM*

What do the screens show for `COc1cccc(CNC(=O)COC(=O)c2ccc(Cl)s2)c1`?
PLK1 PBD inh: -1.6%; JMJD2A Tudor inh: -8.3%; PI5P4Ka inh: -0.3; HP1b binding inh: 28.2%

Results for O=C(O)c1c[nH]c2ccc(F)cc2c1=O ?
PLK1 PBD inh: -5.1%; JMJD2A Tudor inh: 79.4µM*; PI5P4Ka inh: 0.6; HP1b binding inh: -2.0%; BAZ2B inh: 56.2µM*; G9a block: 17.8µM*

Results for Cc1cc(C(=O)N/N=C/c2ccco2)c2ccccc2n1 ?
PLK1 PBD inh: -4.8%; JMJD2A Tudor inh: -6.6%; PI5P4Ka inh: -2.2; HP1b binding inh: 27.0%; BAZ2B inh: 6.3%; G9a block: 20.3%[59 µM]

Results for C/C(CC(C)C)=N\Nc1ccc(S(N)(=O)=O)cc1[N+](=O)[O-] ?
PLK1 PBD inh: 0.4%; JMJD2A Tudor inh: inconclusive; PI5P4Ka inh: -2.9; HP1b binding inh: -7.7%; G9a block: inconclusive

How did COc1cc(C2C(=O)N(C3CCCC3)CC(=O)N2Cc2ccco2)ccc1OC(C)C (stereo not drawn) do in these assays?
PLK1 PBD inh: -3.7%; JMJD2A Tudor inh: -16.5%; HP1b binding inh: -5.7%; BAZ2B inh: -32.4%; G9a block: 79.4µM*

Results for CC(=O)c1c(Cl)nc2cccc3c2c1-c1ccccc1C3=O ?
PLK1 PBD inh: -10.4%; JMJD2A Tudor inh: -33.6%; PI5P4Ka inh: -9.3; HP1b binding inh: 3.9%; BAZ2B inh: -27.3%; G9a block: 28.2µM*

What do the screens show for `CCCCCC(/C=N/Nc1ccc(S(=O)(=O)N2CCOCC2)cc1[N+](=O)[O-])=C\c1ccccc1`?
PLK1 PBD inh: -1.5%; JMJD2A Tudor inh: inconclusive; PI5P4Ka inh: 2.3; HP1b binding inh: inconclusive; BAZ2B inh: inconclusive; G9a block: 11.2µM*

How did Cn1c(SCc2cccc(Br)c2)nnc1-c1ccccn1 do in these assays?
PLK1 PBD inh: 6.0%; JMJD2A Tudor inh: -2.4%; PI5P4Ka inh: -2.8; HP1b binding inh: 30.7%; BAZ2B inh: inconclusive; G9a block: 18.7%[12.7 µM]

Results for CCC(=O)N1CCc2cc(S(=O)(=O)NC(CC(C)C)C(=O)NCc3ccc(F)cc3)ccc21 (stereo not drawn) ?
JMJD2A Tudor inh: -16.0%; HP1b binding inh: 23.8%; G9a block: 4.1%[59 µM]

What do the screens show for `CCc1nnc(NC(=O)C(=O)c2cc(C)n(-c3ccccc3)c2C)s1`?
JMJD2A Tudor inh: 1.3%; HP1b binding inh: 7.1%; BAZ2B inh: -27.3%; G9a block: -14.1%[59 µM]

What do the screens show for `O=C(Nc1ccc2c(c1)OCO2)c1ccc2sc([C@@H]3O[C@H](CO)[C@H](O)[C@H](O)[C@H]3O)nc2c1`?
PLK1 PBD inh: -7.1%; PI5P4Ka inh: 1.4

What do the screens show for `O=C(C[C@@H]1C/C=C/CC[C@H](Cc2ccc(F)cc2)C(=O)OCCNC1=O)N[C@H](CO)Cc1ccccc1`?
PLK1 PBD inh: -7.8%; JMJD2A Tudor inh: -7.5%; PI5P4Ka inh: -5.2; HP1b binding inh: 33.3%

Results for Cc1c(F)cccc1NS(=O)(=O)c1ccc2c(c1)c(C)cc(=O)n2C ?
PLK1 PBD inh: 0.3%; JMJD2A Tudor inh: -7.0%; PI5P4Ka inh: 6.8; HP1b binding inh: 40.8%; BAZ2B inh: 50.1µM*; G9a block: 4.9%

How did S=C1NC2=C(CCCC2=C2SCCS2)C(c2ccccc2)N1 (stereo not drawn) do in these assays?
PLK1 PBD inh: inconclusive; JMJD2A Tudor inh: inconclusive; PI5P4Ka inh: 6.5; HP1b binding inh: -16.1%; BAZ2B inh: inconclusive; G9a block: 10µM*

How did CCOC(=O)COc1ccc(CC)cc1C(=O)c1ccn2nc(-c3ccccc3)cc2n1 do in these assays?
JMJD2A Tudor inh: -1.9%; HP1b binding inh: 36.7%; BAZ2B inh: -13.8%; G9a block: 13.2%[59 µM]

How did Cc1c(C(=O)Nc2ccccc2[N+](=O)[O-])csc1-c1ccccc1 do in these assays?
PLK1 PBD inh: 0.7%; JMJD2A Tudor inh: inconclusive; PI5P4Ka inh: 14.3; HP1b binding inh: 28.2µM*; BAZ2B inh: 11.2µM*; G9a block: 25.1µM*

How did CCOc1ccc(NC(=S)Nc2ccc3nsnc3c2)cc1 do in these assays?
PLK1 PBD inh: 26.7µM*; JMJD2A Tudor inh: -35.6%; PI5P4Ka inh: -11.6; HP1b binding inh: inconclusive; BAZ2B inh: -34.2%; G9a block: inconclusive

How did Cc1ccc(CNC(=O)CSc2ncc3c(n2)-c2cc(Cl)ccc2N(C)S3(=O)=O)cc1 do in these assays?
JMJD2A Tudor inh: -5.2%; HP1b binding inh: 17.3%; BAZ2B inh: -0.2%; G9a block: -14.6%[59 µM]

How did CCc1ccc([C@H]2C(C(=O)O)=C[C@@H](CC3CCCC3)N2S(=O)(=O)c2ccc(C)cc2)cc1 do in these assays?
PLK1 PBD inh: 21.2µM*; JMJD2A Tudor inh: inconclusive; PI5P4Ka inh: 1.8; HP1b binding inh: 27.3%

How did COc1ccc(Nc2nc(-c3cccc(OC)c3O)nc3ccccc23)cc1 do in these assays?
PLK1 PBD inh: -3.5%; JMJD2A Tudor inh: inconclusive; PI5P4Ka inh: -1.7; HP1b binding inh: -16.2%; BAZ2B inh: 39.8µM*; G9a block: 50.1µM*

Results for CCC(=O)NCCn1c(C)cc2ccccc21 ?
PLK1 PBD inh: -4.3%; JMJD2A Tudor inh: -23.1%; PI5P4Ka inh: 2.3; HP1b binding inh: 1.2%; BAZ2B inh: -4.7%; G9a block: 44.7µM*

Results for CCc1cccc(CC)c1-n1nnc2c(sc3nc(C)cc(C)c32)c1=O ?
JMJD2A Tudor inh: -31.1%; HP1b binding inh: 9.9%; BAZ2B inh: -0.9%; G9a block: 7.2%[59 µM]

Results for Cc1ccc(S(=O)(=O)N(C(=O)c2ccncc2)c2ccc(OC(=O)c3ccncc3)c3ccccc23)cc1 ?
PLK1 PBD inh: 9.47µM*; JMJD2A Tudor inh: 39.8µM*; PI5P4Ka inh: -25.9; HP1b binding inh: -27.5%; BAZ2B inh: -35.1%; G9a block: 8.91µM*

Results for O=C(NN1C(=O)C2C3C=CC(O3)C2C1=O)c1cccc(O)c1 (stereo not drawn) ?
PLK1 PBD inh: -5.7%; JMJD2A Tudor inh: -13.1%; PI5P4Ka inh: -8.9; HP1b binding inh: 42.7%; BAZ2B inh: -2.9%; G9a block: 7.94µM*

Results for CC1=NN(c2ccc(Cl)cc2)C(=O)C1C(c1ccccc1O)c1c(C)[nH]n(-c2ccc(Cl)cc2)c1=O (stereo not drawn) ?
PLK1 PBD inh: 23.8µM*; JMJD2A Tudor inh: 56.2µM*; PI5P4Ka inh: 7.8; HP1b binding inh: inconclusive; BAZ2B inh: 35.5µM*; G9a block: 3.98µM*

How did COC(=O)c1c(C)sc(-c2c(-c3ccc4c(c3)OCCO4)[nH]c3[nH]c(=O)[nH]c(=O)c23)c1O do in these assays?
JMJD2A Tudor inh: 50.1µM*; HP1b binding inh: inconclusive; BAZ2B inh: 35.5µM*; G9a block: 14.1µM*
